Several values for one entry are separate records, joined by “and”; a condition that tells them apart may be missing. Identical values can stand only once. Records with an inconclusive call do not appear. Activity calls are given as the source filed them. How the source made its calls: active means hit-call score of the fitted dose curve at least 0.9, where 1 is the maximum; inconclusive means response in the unintended direction; inactive means score below 0.9.
assay: ACEA_ER_AUC_viability: ACEA Biosciences xCELLigence Real-Time Cell Analysis on Estrogen Receptor Agonism for Viability (AID 2283782);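 further: continuous compound exposure with impedance area under curve over 80 h; hit means loss of impedance signal meaning reduced cell growth or viability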
Procedure, shortened: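 T-47D; phenol red-free RPMI1640 + 10% CS-FBS; 8 conc., 1:4 serial, max 100 uM final, ≤0.5% DMSO; n = 2; continuous exposure; impedance monitored to 80 h post-dose; AUC vs DMSO.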

SMILES	outcome	AC50
COc1c(Cl)ccc(Cl)c1C(=O)O	inactive	–
COC(=O)CSc1cc(N=c2sc(=O)n3n2CCCC3)c(F)cc1Cl	inactive	–
CCCCOCCOCCOCc1cc2c(cc1CCC)OCO2	inactive	–
O=C(Nc1ccc([N+](=O)[O-])cc1Cl)c1cc(Cl)ccc1O	–	2.89 µM (active)
CCOC(=O)COc1cc(-n2ncc(C(F)(F)F)c(C)c2=O)c(F)cc1Cl	inactive	–
CCCCC(CC)CN1C(=O)C2C3C=CC(C3)C2C1=O (centres undefined)	–	70.2 µM (active)
CCC(C)OC(=O)N1CCCCC1CCO (centres undefined)	inactive	–
Oc1ccc(C(c2ccc(O)cc2)C(Cl)(Cl)Cl)cc1	–	83.7 µM (active)
CSC(=O)c1cccc2nnsc12	inactive	–
CCCCCCC(C)OC(=O)COc1nc(F)c(Cl)c(N)c1Cl (centres undefined)	–	14.3 µM (active)
c1ccc(Nc2ccccc2)cc1	inactive	–
C=CCOC(Cn1ccnc1)c1ccc(Cl)cc1Cl (centres undefined)	–	50 µM (active)
O=C(O)C1(C(=O)Nc2ccc(Cl)cc2Cl)CC1	inactive	–
CCOC(=O)NCCOc1ccc(Oc2ccccc2)cc1	–	95.3 µM (active)
CCCCC(CC)COC(=O)c1ccccc1C(=O)O (centres undefined)	inactive	–
CC(C)CCCCCCc1ccc(O)cc1	–	20.2 µM (active) and 21.5 µM (active) and 20.6 µM (active)
CN(C)C(=O)Nc1ccc(Cl)c(Cl)c1	inactive	–
O=C(O)c1ccccc1	inactive	–
c1ccc2[nH]c(-c3cscn3)nc2c1	inactive	–
